# Measurements taken from PubChem BioAssay AID2685 (National Center for Advancing Translational Sciences (NCATS), 2010).
# In all, about 320,000 compounds went through this assay and about 2,100 (0.66%) were called active. Another 53% or so got no clear call; they are omitted. Calls come from the whole dose curve; as a rule, active = well fitted inhibition curve with a large enough effect in the signal ratio, with a control signal flat (not every such curve was filed as active); inconclusive = small, poorly fitted or top-dose-only effect, or effect the other way, or a change in a side signal; inactive = flat fitted curve, though single readings scatter; the % refers to the signal ratio. Only a selection was taken, and actives are over-represented in it overall.
# Assay: qHTS Assay for Lipid Storage Modulators in Drosophila S3 Cells;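 for cell number change: cells counted by Cell Tracker Red CMTPX staining in the red channel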; for lipid storage change, negative = inhibition: % is set by controls: 0 for no effect and ±100 for the full control effect
# Details: BODIPY lipid droplet fluorescence, 18-24 h, cells fed with added oleic acid; cell number change: measured here: cell count max response; series mostly up to 46.1 µM; lipid storage change, negative = inhibition: at the top concentration
# Method in brief: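 Drosophila S3 cells loaded with oleic acid (400 uM, as added) and compounds at several concentrations; lipid droplets imaged by 488-nm laser-scanning cytometry, 500–530 nm intensity and object ratio to cell channel. Percent activity normalized to 20 uM Triacsin C.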
# Potency is the fitted concentration of half-maximal effect.
Compound,"lipid storage change, negative = inhibition",cell number change,Potency,outcome
CCOC(=O)c1nc(C)n(-c2ccc(Cl)cc2Cl)n1,–,–,–,inactive
COc1ccccc1CNC(=O)CCCc1nnc2n(C)c(=O)c3sccc3n12,–,11.8%,1.3 µM (active),–
O=C(CCC(=O)c1ccc(F)cc1)Nc1cccc(C(F)(F)F)c1,-22% (inactive),-4.38%,–,–
CC(=O)c1ccc(NC(=O)/C(=C\c2cccs2)NC(=O)c2ccco2)cc1,-8.78% (inactive),17%,–,–
CCC(C)NC(=O)C(=O)NCc1ccccn1 (stereo unspecified),1.01% (inactive),4.8%,–,–
CCN(CC)S(=O)(=O)c1cc(NC(=O)CNc2cccc(S(=O)(=O)N3CCOCC3)c2)ccc1C,–,-23.6%,2.06 µM (active),–
CCN(CC)S(=O)(=O)c1cc(OC)c(Cl)cc1OC,21.7% (inactive),14.5%,–,–
COc1ccc(S(=O)(=O)N(C)c2ccc(C(N)=O)cc2)cc1,–,–,18.4 µM (active),–
O=C(CCCN1C(=O)/C(=C/c2ccccc2Cl)SC1=S)NCCCN1CCOCC1,-10.8% (inactive),16.8%,–,–
COc1ccc(C(C)NC(=O)c2ccc([N+](=O)[O-])cc2)cc1OC (stereo unspecified),–,5.72%,–,inactive
O=C(Cn1c2ccccc2c2nc3n(c(=O)c21)CCS3)Nc1ccccc1C(F)(F)F,-7.14% (inactive),-11.3%,–,–
O=C(Cc1ccccc1[N+](=O)[O-])NCCc1ccc(F)cc1,–,16.5%,–,inactive
O=C(O)C1CCCN1C(=O)Nc1ccc(F)cc1 (stereo unspecified),–,1.35%,6.51 µM (active),–
COc1ccc(NC(=O)CCC(=O)OC(C(=O)c2ccccc2)c2ccccc2)cc1 (stereo unspecified),-9.84% (inactive),-23.4%,–,–
Cc1nc2n(n1)C(c1ccccc1)C1=C(CC(c3ccco3)CC1=O)N2 (stereo unspecified),–,–,–,inactive
Cc1cc(C(=O)NNC(=S)NCc2ccco2)nn1C,24.4% (inactive),–,–,–
CC(C(=O)NC1CCCC1)N(c1ccc(Oc2ccccc2)cc1)S(C)(=O)=O (stereo unspecified),15.3% (inactive),11.4%,–,–
O=C1NC(=S)N/C1=C/c1ccc(Oc2ccc(C(F)(F)F)cc2[N+](=O)[O-])c(Cl)c1,-0.498% (inactive),-6.9%,–,–
O=C(/C=C/c1ccccc1[N+](=O)[O-])NCCN1C(=O)S/C(=C\c2ccc(F)cc2)C1=O,–,-11.5%,–,inactive
Cc1ccc(NC(=O)c2cc(S(=O)(=O)NCCC3=CCCCC3)ccc2F)cc1,-15.8% (inactive),-3.48%,–,–
N/C(=N\OC(=O)C12CC3CC(CC(C3)C1)C2)c1ccncc1,–,-16.5%,–,inactive
COc1ccc2c(c1)C(=O)CC(c1ccc3c(c1)OCCO3)O2 (stereo unspecified),8.02% (inactive),2.81%,–,–
O=[N+]([O-])c1ccccc1/C=N/N1CCN(Cc2ccccc2)CC1,–,-5.28%,1.3 µM (active),–

Compound,"lipid storage change, negative = inhibition",cell number change,Potency,outcome
Cc1nn(S(=O)(=O)N2CCOCC2)c(C)c1Br,-9.45% (inactive),-1.55%,–,–
COc1ccc(/C=C2\SC(=S)N(CC(=O)NC3CCS(=O)(=O)C3)C2=O)cc1 (stereo unspecified),5.31% (inactive),5.36%,–,–
COc1ccc(-n2nc(C(=O)NCC(=O)N(C)Cc3ccccc3)c3ccccc3c2=O)c(OC)c1,–,9.58%,–,inactive
COc1cc(/C=N/NC(=O)c2ccc(CN3c4cccc5cccc(c45)S3(=O)=O)cc2)cc(OC)c1O,–,-26.4%,–,inactive
Cc1cccc(N2CCN(C(=O)CC(NC(=O)c3ccccc3Cl)c3ccccc3)CC2)c1C (stereo unspecified),–,-1.65%,10.3 µM (active),–
COc1ccc(NC(=O)C2CCCN2c2nn3c(=O)cc(C)nc3s2)cc1 (stereo unspecified),-9.15% (inactive),13.8%,–,–
COc1ccc(C2=NS(=O)(=O)N(C)C(C(=O)Nc3cc(C)ccc3O)=C2)cc1OC,4.1% (inactive),4.03%,–,–
COc1ccc(O)c(-c2cc(-c3ccccc3[N+](=O)[O-])[nH]n2)c1,7.36% (inactive),-1.9%,–,–
NS(=O)(=O)c1ccc(N=Nc2c(O)c(C(=O)O)cc3ccccc23)cc1,-1.28% (inactive),-8.07%,–,–
Cc1cc(C)c(C)c(S(=O)(=O)N2CCC(C(=O)N3CC(C)CC(C)C3)CC2)c1C (stereo unspecified),-16.7% (inactive),-11.8%,–,–
O=C(NCCN1C(=O)S/C(=C\c2cccnc2)C1=O)c1ccc([N+](=O)[O-])s1,-4.61% (inactive),0.268%,–,–
Cc1onc(-c2ccncc2)c1C(=O)O,–,-5.32%,20.6 µM (active),–
O=c1c([N+](=O)[O-])c(N2CCOCC2)c2ccccc2n1-c1ccccc1,14.5% (inactive),8.53%,–,–
O=C(COc1ccc2c(c1)oc(=O)c1ccccc12)NCCCN1CCOCC1,–,13.8%,–,inactive
CCCC(C(=O)NCCC(C)C)N(Cc1ccc(F)cc1)C(=O)c1snc(C(N)=O)c1N (stereo unspecified),3.86% (inactive),-7.77%,–,–
C=Cc1ccc(C(=O)N2CCCC(CCC(=O)N3CCN(c4ccccn4)CC3)C2)cc1 (stereo unspecified),–,-2.91%,–,inactive
CCCN(C(=O)c1c(-c2ccccc2)noc1C)c1c(N)n(Cc2ccccc2)c(=O)[nH]c1=O,–,9.83%,1.84 µM (active),–
COc1cccc(NC(=O)c2oc3ccc(S(=O)(=O)N4CCOCC4)cc3c2C)c1,5.07% (inactive),4.15%,–,–
Cc1ccc(S(=O)(=O)N(C)C)cc1NC(=O)c1cncc(Br)c1,–,-18%,8.2 µM (active),–
O=C(CCN1C(=O)/C(=C\c2ccco2)SC1=S)Nc1ccc(C(=O)O)c(O)c1,–,1.15%,–,inactive
CCOc1ccc(NC(=O)CCS(=O)(=O)c2ccc(C)cc2)cc1,-5.54% (inactive),9.92%,–,–
COc1ccc(N(C(=O)Cn2nnc(-c3ccc(F)cc3)n2)C(C)C(=O)NC2CCCC2)cc1 (stereo unspecified),–,10.5%,1.3 µM (active),–
